Bioassay records from PubChem.
Nrf2 activator – qHTS of Nrf2 Activators; AREc32 ARE-luciferase reporter (MCF7-derived line), luminescence, 24 h; Potency, µM (highest dose often 46.1 µM), without a hit: top-dose activation, hits mostly activators; 0.31% of 410,000 active; note: potency is the fitted concentration of half-maximal effect; % of control where 0% means no effect; nearly all actives have a fitted effect of over 65% in size
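Cells of the AREc32 ARE-luciferase line are plated in OPTI-MEM containing 5% FBS and left overnight at 37 deg C. Compounds are pinned in, incubation continues 24 hr, and firefly luciferase signal is then measured.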
ALOX12 inh – Primary qHTS assay for inhibitors of human arachidonate 12S-lipoxygenase (ALOX12): Round 2. Polyunsaturated fatty acid lipoxygenase ALOX12 (Homo sapiens), P18054. purified 12hLO, xylenol orange hydroperoxide absorbance. Potency, µM (top dose mostly 108 µM), for the others: at the top dose activity change, negative = inhibition, hits mostly inhibitors. 1.1% of 580,000 active; note: potency is the fitted concentration of half-maximal effect; % is set by controls: 0 for no effect and ±100 for the full control effect
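Hydroperoxide product was detected by ferrous iron/xylenol orange as the 573 to 405 nm absorbance ratio. Arachidonic acid at 40 uM (final) was turned over for 30 min at room temperature by 150 nM human 12hLO, pH 7.0 Hepes buffer, after 15 min compound preincubation.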
ERG-DNA inh – qHTS for Small Molecule Inhibitors of the ERG Ets/DNA interaction; fluorescence polarization, His-ERG Ets domain / labelled DNA; 0.028% of 370,000 active; Potency, µM (titrated, usually from 76.9 µM), for the others: top-dose FP activity, negative = inhibition, hits mostly inhibitors; active = well fitted inhibition curve with a large enough effect in the polarisation, with a control signal flat; inconclusive = small, poorly fitted or top-dose-only effect, or effect the other way, or a change in a side signal; inactive = no such curve, though single readings can be large or run the other way; the % refers to the polarisation;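 note: polarization taken with two DNA probes labelled with fluorescein and Texas red; potency is the fitted concentration of half-maximal effect; % of control where 0% means no effect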
Target sequence (P11308 whole entry, looked up, the tested form may be a part): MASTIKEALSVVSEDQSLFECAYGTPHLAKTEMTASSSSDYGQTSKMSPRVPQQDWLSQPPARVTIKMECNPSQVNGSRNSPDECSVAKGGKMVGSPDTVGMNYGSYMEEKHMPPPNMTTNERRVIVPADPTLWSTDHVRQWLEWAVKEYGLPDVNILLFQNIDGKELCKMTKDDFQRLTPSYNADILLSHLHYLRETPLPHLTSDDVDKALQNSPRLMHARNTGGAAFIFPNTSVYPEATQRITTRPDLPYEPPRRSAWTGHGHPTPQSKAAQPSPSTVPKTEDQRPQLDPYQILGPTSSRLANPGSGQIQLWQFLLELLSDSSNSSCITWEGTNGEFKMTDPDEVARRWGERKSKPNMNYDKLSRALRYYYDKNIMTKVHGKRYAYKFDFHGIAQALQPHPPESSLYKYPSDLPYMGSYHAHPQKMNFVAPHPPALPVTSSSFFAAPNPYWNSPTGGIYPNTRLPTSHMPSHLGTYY
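His-tagged ERG Ets domain (1 uM in the protein solution; 300mM KCl, 50mM Tris-HCl, 1mM EDTA, 1mM DTT, pH 7.5) received compound, then a probe mix of 5 nM fluorescein-DNA and 100nM Texas-615-DNA. Fluorescence polarization was read for both dyes.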
A549 tox – Nrf2 qHTS screen for inhibitors: counterscreen for cytotoxicity. AID 504648, 2011. A549 ARE-Fluc cells, CellTiter-Fluor viability, 18-24 h. Potency, µM (top dose mostly 46 µM), inactives show at the highest dose activity change, negative = cytotoxicity, usual class: inhibitors. 0.16% of 390,000 active; note: potency is the fitted concentration of half-maximal effect; % is set by controls: 0 for no effect and ±100 for the full control effect
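Cytotoxicity counterscreen: CellTiter-Fluor fluorescence was measured in A549 ARE_Fluc cells after 18-24 h of compound exposure in a concentration series. The subsequent BugLite luminescent read reports ARE-luciferase activity.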
Nrf2 block – Nrf2 qHTS screen for inhibitors; 2.1% of 360,000 active; A549 ARE-Fluc reporter, luciferase luminescence, 18-24 h; Potency, µM (doses to about 46 µM), inactives show at the top dose activity change, negative = inhibition, actives largely listed as inhibitors; note: potency is the fitted concentration of half-maximal effect; % is set by controls: 0 for no effect and ±100 for the full control effect; nearly all actives have a fitted effect of over 60% in size
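Concentration-response testing used A549 ARE_Fluc cells at 5000 cells/well. Following an 18-24 h compound incubation, viability was read by fluorescence (Ex 405/Em 525) and luciferase output by luminescence.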
LDHA inh – qHTS assay for inhibitors of human lactate dehydrogenase; purified LDHA, NADH/diaphorase-resazurin fluorescence; hits give low values; activity change, % (values are at about 110 or 230 µM); 0.15% of 480,000 active; in the data active = activity change below about -30%; inconclusive = mostly about -25% to -30%;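 note: plate controls were DMSO wells for no effect and wells without enzyme for full effect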
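Remaining NADH was detected by diaphorase (0.133 mg/mL) converting 37 µM resazurin to fluorescent resorufin, read at 0 and 20 minutes. The preceding 5-minute room-temperature reaction used 2 nM LDHA, 0.2 mM sodium pyruvate and 0.06 mM NADH at pH 7.4.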
* = called active by the depositor; u = inconclusive; x = no result given; ! = a repeat was not active; [ ] = another dose, or the depositor's remark. An excerpt weighted towards active compounds, which were near 2.7% of everything screened. Unless noted, calls come from the whole dose curve; as a rule, active = well fitted curve in the direction sought with a large enough effect; inconclusive = small, poorly fitted or top-dose-only effect, or another doubt; inactive = no such curve, though single readings can be large; an effect the other way counts as inactive or inconclusive.

SMILES | Nrf2 activator | ALOX12 inh | ERG-DNA inh | A549 tox | Nrf2 block | LDHA inh
CCN(Cc1ccccc1)S(=O)(=O)c1ccc(C(=O)Nc2nnc(C3CC3)o2)cc1 | -1.8% | -4.3%[57.4 µM] | -3.1% | -18.7% | 8.2µM* | -5.9
C=CCNC(=S)Nc1ccc(Cl)cc1F | 5.6% | -2.2% | 2.7% | -2.3% | -25.8% | -0.9
CC1=C(C(=O)OCC2CCCO2)C(c2cccc(C(F)(F)F)c2)C2=C(CC(c3ccco3)CC2=O)N1 (configuration not stated) | 3.5% | 9.5% | 1.2% | u | 23.1µM* | 0.0
Cc1nc([N+](=O)[O-])c(Br)n1CC(=O)c1ccc(Br)cc1 | 13.6% | u | 6.2% | 16.4µM* | 23.1µM* | -2.5
CCCc1ccc(C(C)NC(=S)NCc2ccc(F)cc2)cc1 (configuration not stated) | 2.0% | 31.6µM* | 12.3% | 0.2% | u | -2.6
COc1ccc(OCc2cc(C(=O)NCCN3CCCc4ccccc43)no2)c(Cl)c1 | -0.7% | 15.8µM* | -2.4% | -11.7% | -19.1% | 5.2
CC1Cc2cc(S(=O)(=O)CCC(=O)Nc3ccc(OC(F)(F)F)cc3)ccc2N1C(=O)C1CC1 (configuration not stated) | -1.1% | -16.7% | 9.5% | 1.3% | 23.1µM* | -8.8
Cc1cc(C)c(NC(=O)Cn2cc(S(=O)(=O)Cc3ccccc3F)c3ccccc32)c(C)c1 | 3.4% | u | 9.3% | 3.2% | u | -31.2*
CCCCNC(=O)CN1CCN(c2ncc(NC(=O)c3ccc(Cl)cc3)cc2C(=O)O)CC1 | 0.2% | 35.5µM* | -0.8% | 2.1% | x | 21.6
CC(=O)N1CCN(c2ccc(NCc3cccc(C)c3)cc2)CC1 | 6.0% | u | x | -3.3% | 14.6µM* | 9.5
CC(=O)Nc1ccc(S(=O)(=O)NCCSCc2c(Cl)cccc2Cl)cc1 | -0.1% | -0.8% | 0.4% | -21.0% | 14.6µM* | -2.3
CCCCn1nnnc1CSc1nnc(-c2ccccc2)n1-c1ccccc1 | x | 8.8% | x | x | x | -31.1*
O=C(c1cccnc1)N1CCCC(n2cc(-c3nc(-c4ccccc4)no3)nn2)C1 (configuration not stated) | x | 39.8µM* | x | x | x | x
Cc1cc2ccccn2c1C(=S)NC(=O)c1ccccc1 | u | 22.4µM* | -2.2% | -3.2% | 17.8% | -6.7
Cc1ccc(Cn2ccc(NC(=O)c3cc(-c4cccc(Cl)c4)on3)n2)cc1 | -0.2% | 0.2% | -1.7% | u | 20.6µM* | -6.7
CCCCC(=O)NCc1ccc(-c2nc3ccccc3s2)cc1 | x | -8.6% | x | x | x | -30.5*
NNc1ccccc1[N+](=O)[O-] | x | u | x | x | x | 2.8
CC(NC(=O)CCCC(=O)O)C1CC2CCC1C2 (configuration not stated) | x | -9.9% | x | x | x | -5.2
NC(=S)NNC(=O)Nc1ccccc1 | x | u | x | x | x | 8.2
COc1ccc(N(CC(=O)NCCc2ccc(C)cc2)S(=O)(=O)c2c(C)noc2C)cc1 | 2.5% | 10.6% | -5.9% | -18.6% | 23.1µM* | 0.3
Cc1c(CN(C)C(=O)c2cc(-c3ccccc3)nc3ccc(Br)cc23)cnn1C | -1.2% | -1.1% | 3.6% | -0.4% | 9.2µM* | 1.3
Cc1ccc(C(=O)NC(=S)c2c(C)cc3ccccn23)cc1 | 21.3% | 7.94µM* | x | x | x | -2.1
CCCCC#Cc1cncc(C(=O)NN)c1 | 0.2% | 157.2% | 1.1% | 3.3% | 18.4µM* | -10.9
CCSC1=C(C#N)C(c2ccc(C)s2)CC(=O)N1 (configuration not stated) | 0.2% | 13.6% | 8.8% | -1.2% | -15.2% | -1.3
CCC(C)(C(=O)NC1CCCCC1)N(Cc1cccs1)C(=O)c1ccc2c(c1)OCO2 (configuration not stated) | x | u | x | x | x | -0.4
SMILES | Nrf2 activator | ALOX12 inh | ERG-DNA inh | A549 tox | Nrf2 block | LDHA inh
CSc1cccc(Nc2ccc(S(=O)(=O)N3CCOCC3)cc2[N+](=O)[O-])c1 | 0.0% | 1.6% | -0.9% | -10.4% | 18.4µM* | -8.5
Cc1cccc(OCC(=O)NNc2c3ccccc3nc3ccccc23)c1 | 2.7% | 5.7% | -0.1% | u | u | 1.9
CN(Cc1cnc2nc(N)nc(N)c2n1)c1ccc(C(=O)N[C@@H](CCC(=O)O)C(=O)O)cc1 | 0.3% | u | 35.1% | -18.2% | 1.46µM*! | -1.1
COc1ccc(/C(C)=N/NC(=S)NCCc2ccccc2)cc1 | 0.1% | 0.0% | 9.2% | 14.4% | 12.7% | -3.4
Cc1ccc(OCC(=O)Nc2ccc(N3CCN(C(=O)c4ccco4)CC3)cc2)cc1C | 2.4% | -2.9% | -5.7% | -6.2% | u | -5.0
COc1cc(C2C=C(Nc3ccccc3)C(=O)N2c2ccccc2)ccc1O (configuration not stated) | 3.1% | 0.7% | 13.6% | u | 18.4µM* | 3.7
Cc1ccc(CNC(=O)CSc2nc3ccsc3c(=O)n2CCC(C)C)cc1 | x | -8.3% | x | x | x | 2.3
CC(C)N1C(=O)S/C(=C/c2cn(CC#N)c3ccccc23)C1=O | x | 4.47µM* | x | x | x | 11.2
Cc1cccc(NC(=S)/N=C(\N)Nc2nc(C)c3cc(C)ccc3n2)c1 | 2.2% | 39.8µM* | 31.9% | u | 11.8% | -0.1
CCN(CC)CCCNc1oc(/C=C/c2ccccc2)nc1C#N | 6.8% | 48.5% | 5.8% | 13.7% | 28.4% | -11.7
Nc1nc2c(s1)C(c1cc(Cl)ccc1F)CC(=O)N2 (configuration not stated) | x | 35.5µM* | x | x | x | 77.2
COc1cccc(CN2CCc3ccccc3C2)c1OC | x | u | x | x | x | 4.6
CCCCNC1C2CC3CC1CC(C2)C3NCCCC (configuration not stated) | x | 27.0% | x | x | x | 3.7
O=C(NC(C1CC1)C1CC1)c1n[nH]c(=O)c2ccccc12 | x | u | x | x | x | -4.1
CCCCCn1nc(C(=O)Nc2ccccc2F)c2ccccc2c1=O | x | -0.1% | x | x | x | 0.0
Cc1cc(C)cc(N2CC(c3nc(-c4ccccn4)no3)CC2=O)c1 (configuration not stated) | x | 32.4% | x | x | x | -18.8
CCc1ccc(NC(=O)Cn2nc(SC)c(S(=O)(=O)c3ccc(OC)cc3)c2N)cc1 | 0.4% | -14.5% | 1.7% | 8.6% | u | -0.9
C=CCn1c(C)cc(C(=O)COC(=O)c2nn(CCC)c(=O)c3ccccc23)c1C | x | 35.0% | x | x | x | 7.9
O=c1c2ccccc2cnn1-c1nc2ccccc2[nH]1 | -2.9% | -5.2% | -4.7% | -0.9% | u | -2.1
C#CC[N+]1(CC#Cc2ccccc2)CCCCC1 | -0.6% | -12.4% | -13.6% | -2.9% | -13.6% | 0.2
CC(=O)N1CCCc2cc(S(=O)(=O)N3CCCC(C(=O)N4CCN(c5ccccc5)CC4)C3)ccc21 (configuration not stated) | -0.2% | 2.2% | 8.4% | -6.5% | 13µM* | -0.7
O=C(CCc1c[nH]c2ccccc12)NCc1ccc(F)cc1 | x | -2.1% | x | x | x | 2.1
O=C(CSc1nccc(-c2cccs2)n1)Nc1cccc(Cl)c1Cl | 2.24µM* | 171.9% | 9.3% | 9.3% | -13.2% | -2.2
